# Assay results published in ChEMBL document CHEMBL3988442, “University of Dundee, Small-Polar-MMV Screening Library” (2021).
# The campaign covered roughly 48,000 compounds. About 13,000 (27%) showed an effect of 50% or more. The list shows a part of the results.
# System: Wolbachia pipientis
# Assay: Anti-Wolbachia Cell-Based Screen
# Format: functional
# Set-up: scale not given: in the data most compounds retested in dose-response had high values
# Conditions: 5 µM
row,Compound,Percent Effect [%]
1,CCS(=O)(=O)CC(C)N(C)C(=O)COc1ccccc1C#N (centres undefined),95.28
2,COc1ccc(OC2CCN(C(=O)[C@@H](N)Cc3c[nH]cn3)CC2)cc1,108.9
3,CCc1nnc2n1CCN(Cc1csc(-c3ncccn3)n1)C2,-18.32
4,O=C(CN1CCCC1Cn1cncn1)Nc1cccnc1 (centres undefined),-2.58
5,O=C(c1cccnc1)C1CCCN(c2nnc(C3CC3)o2)C1 (centres undefined),-9.968
6,CCC(NCc1nccn1C)c1nc(C(F)(F)F)cs1 (centres undefined),20.15
7,COc1ccc(OC)c2c(C)cc(N(C)CCCO)nc12,19.89
8,O=C(Cc1cccc(O)c1)NCCNc1nccc(C(F)(F)F)n1,-3.193
9,Cl.c1cnc2[nH]c(C3CCCNC3)c(CN3CCCOCC3)c2c1 (centres undefined),94
10,CC(NC(=O)CCn1c(=O)oc2ccccc21)c1ccccn1 (centres undefined),132.8
11,CC(C)c1cc(C(=O)N2CCN(c3cccc(C(=O)O)c3)CC2)n(C)n1,1.445
12,c1cc(CCn2ccc(NC3CCSCC3)n2)ccn1,6.041
13,Cc1cc(NC(=O)CNc2cccc(C(=O)N3CCCC(O)C3)c2)no1 (centres undefined),-4.959
14,Cc1ccc(C(O)CNCCn2cccn2)cc1C (centres undefined),-13.13
15,Cc1ccccc1CN(Cc1ccncc1)CC(C)C,-4.812
16,O=C(c1coc2ccccc12)N1CCCC(O)(CO)CC1 (centres undefined),-11.92
17,COCc1csc(NC(=O)NCc2ncccc2C)n1,-7.53
18,CCc1ccc(CN2CCCCC2c2n[nH]cc2-c2cc(C)no2)cc1.Cl (centres undefined),131.5
19,CC(C)(O)c1cc(CC2(NCc3ccccc3Cl)COC2)no1,-20.02
20,Cc1nc(CSc2nc(=O)ccn2C(C)C)cs1,-10.57
21,COc1ccnc(N(C)Cc2ccccc2OC(F)(F)F)n1,-0.2691
22,Cc1ncsc1COC(=O)c1cccc2c1OCCO2,128
23,CCS(=O)(=O)N1CCC2(CCN(Cc3nccs3)CC2)CC1.O=C(O)C(F)(F)F,12.02

row,Compound,Percent Effect [%]
1,COCCN(c1ccncc1)S(=O)(=O)c1cc(C)cc(F)c1,-2.462
2,Cc1ccc(CN2C[C@H]3CC[C@@H]2CN(Cc2[nH]cnc2C)C3)o1,6.692
3,CCOC(=O)NCC(=O)Nc1nc2ccccc2n1C(C)(C)C,17.02
4,CSCc1cccc(S(=O)(=O)N2CCC(C)CC2)c1,-3.451
5,Cc1nn(C)cc1CN1CCCn2nc(CNC(=O)C3CCC3)cc2C1,-11.1
6,COCc1cc(C[C@@H]2CC[C@H](O)[C@@H](CNCC(C)C)O2)no1,-7.367
7,O=C(Nc1cccnc1)c1ccc(-n2cncn2)nn1,4.763
8,O=S(=O)(NCC1CCN(CCN2CCOCC2)C1)c1ccccc1F (centres undefined),14.41
9,c1ccc2sc(N3CCOC(Cn4cccn4)C3)nc2c1 (centres undefined),4.7
10,Cc1nc(CNC(=O)NCC(O)c2ccc(F)cc2F)cs1 (centres undefined),-3.131
11,COCC1N(C(=O)c2ccco2)[C@H]2CC[C@]1(O)CC2 (some centres undefined),106.6
12,COCCN1CCCC2(CCN(c3nc(C)nc4c3CCC4)C2)C1=O (centres undefined),-6.714
13,O=C1N[C@@H]2CCN(C(=O)C3CC3)[C@@H]2C(=O)N1c1ccccc1,-5.528
14,O=C(CC1CC1)N[C@@H]1CN(C(=O)c2ccsc2)C[C@@H]2CCCO[C@@H]21,100.4
15,CN(C)c1ncc(-c2ccc(C(N)=O)cc2)c(C2CCNC2)n1.Cl (centres undefined),101.4
16,Cc1ccc(-c2nc(C(=O)N(C)CC(=O)N(C)C)cs2)c(C)c1,-25.77
17,CO[C@@H]1CO[C@@]2(CCN(C(=O)COc3ccccc3C)C2)C1,-3.612
18,O=C1NCCN1C1CCCN(Cc2coc(-c3cccs3)n2)C1 (centres undefined),113.2
19,O=C(c1cnc(NCC2CCCO2)c(Cl)c1)N1CCOCC1 (centres undefined),2.383
20,COCc1cc(N2CCN(c3ccc(Cl)cn3)CC2)n2nccc2n1,-13.5
21,CCCc1noc(CN2CCC(C(=O)Nc3cnn(CC)c3)CC2)n1,112.1
22,CN(C)C(=O)C1CCc2nnc(CNC(=O)c3ccc(Cl)cc3Cl)n21 (centres undefined),114.2
23,O=C(c1[nH]nc(C2CC2)c1Cl)N1CCN(S(=O)(=O)c2ccccc2)CC1,-6.506

row,Compound,Percent Effect [%]
1,CC1CCN(C(=O)c2cccc(CN3CCOCC3)c2)CC1,117.9
2,Cc1cc(N(C)Cc2snnc2C)nc(-c2cccnc2)n1,5.151
3,COc1ccc(CN(C)Cc2ccnc(C3CCCO3)n2)cc1 (centres undefined),120.3
4,O=C(O)c1cn(CC2CCCN(c3nccc4occc34)C2)nn1 (centres undefined),6.714
5,CC(=O)NCCCc1ncnn1-c1cccc(Cl)c1,-6.102
6,Cc1ccoc1C(=O)N1CCC(n2cc(-c3ccsc3)nn2)CC1,-24.55
7,CN(CCO)CC1COCCN1C(=O)C1(c2cccs2)CCCC1.O=CO (centres undefined),2.363
8,CCCN1CCc2nc(SCc3ccc(F)cc3)[nH]c(=O)c2C1,101.4
9,Cc1cncc(C(=O)N2CCO[C@H]3[C@H](Oc4ccccn4)CC[C@@H]32)c1.O=C(O)C(F)(F)F.O=C(O)C(F)(F)F,-8.484
10,O=C(CCc1ccccn1)N1CCCC(n2cncn2)C1 (centres undefined),108
11,Cc1ccc(N2CCCC3(CCN(C(=O)C4CC4)C3)C2)nn1 (centres undefined),2.415
12,COCC1CC2(CCN(C(C)=O)CC2)CN1Cc1csc(C)n1.O=C(O)C(F)(F)F (centres undefined),-9.248
13,CCOC(=O)c1nnc2ccccc2c1N1CCN(CC)CC1,-7.556
14,COc1ccc(-n2ccc(C(=O)N3CCN(C)CC3C)n2)cc1 (centres undefined),-4.695
15,CSCCCN1CCCC(Cn2ccnc2)C1 (centres undefined),13.29
16,CCC(C)c1ccc(NC(=O)C2CCN(C(=O)N(C)C)CC2)cc1 (centres undefined),-1.822
17,CC(=O)N1CCCN(C(=O)CCc2c(C)noc2C)CC1,-13.07
18,COCc1cnc2n1CCN(C(=O)C1=CCCCC1)C2C (centres undefined),2.775
19,Cc1nc2[nH]cnc(NCCN3CCOCC3)c-2n1,110.5
20,Cc1cc(S(=O)(=O)NCC2CNCCOC2)c(C)cc1Cl (centres undefined),-6.904
21,c1ccc(OC2CCCC2)c(CNC2CCc3ncnn3C2)c1 (centres undefined),12.7
22,CN(C)C(=O)c1ccc2c(c1)N(C)C(CC(=O)NCCOCCO)CO2 (centres undefined),24
23,CCN(C)C(=O)c1cccc(S(=O)(=O)NCCc2csc(N)n2)c1,-2.209

row,Compound,Percent Effect [%]
1,COc1ccccc1N1CCC(CNCc2c(C)nn(C)c2OC)C1 (centres undefined),-29.19
2,Cc1cc(-c2nn(C)c(Cl)c2CN2CCOCC2CC(N)=O)no1 (centres undefined),-10.25
3,c1cncc(CN2CCC(NCCc3ccc4c(c3)OCO4)CC2)c1,3.399
4,O=C(Nc1cnc2n1CCCC2)c1cccc(NC(=O)C2CCCC2)c1,10.86
5,CCOc1ccc(CNCc2cccnc2N(C)C)cc1,80.05
6,CCc1nc(N)sc1C(=O)N1CCC(c2cc(O)nc(C)n2)CC1,-4.912
7,Cc1cc(S(=O)(=O)N2CCC(S(C)(=O)=O)C2)ccc1F (centres undefined),74.96
8,CN(C)C(=O)N1CCN(C(=O)CCc2ccccc2)[C@H]2CS(=O)(=O)C[C@H]21,-4.375
9,CC(C)NC(=O)CSc1nc2c(cnn2CCO)c(=O)[nH]1,147.9
10,Cn1cccc1C(=O)N1C[C@@H]2CCCO[C@@H]2[C@H](N2CCOCC2)C1,10.78
11,CCc1nc(C2CCCN(C(=O)c3cccc4cn[nH]c34)C2)no1 (centres undefined),-7.145
12,CC(C)(O)CCc1cccc(C(=O)NCC2COCCO2)c1 (centres undefined),5.622
13,Cc1ccsc1[C@@H]1CCN(C(=O)CCc2cc(O)no2)C[C@H]1O,2.962
14,O=c1c2cnc(N3CCCCC3)nc2ccn1-c1ccccc1,8.71
15,CCOc1nnc(CN(CC)CC(=O)NC(C)(C)C)s1,93.91
16,COCCN1CCC2(CC1)CN(C(=O)C1CC1)c1ccc(F)cc12.O=C(O)C(F)(F)F,-7.452
17,Cc1nn(C)c(Cl)c1C1CCCN1C(=O)c1nccnc1N (centres undefined),-5.243
18,CCS(=O)(=O)Nc1cnn(Cc2cccc(Cl)c2)c1,132.7
19,CNC(=O)C(NC(=O)c1nccn2ccnc12)c1ccc(F)c(F)c1 (centres undefined),7.625
20,CC(C)CNC(=O)NC(=O)CNc1ccccc1SCC(C)C#N (centres undefined),9.026
21,CCn1ncc2c1C(COCC1CC1)CN(S(=O)(=O)N(C)C)C2.O=C(O)C(F)(F)F (centres undefined),4.655
22,COCCOc1ccc(CNc2nc3ccccc3o2)cn1,106.2
23,O=C(CCc1nnc2ccccn2c1=O)NCc1ccco1,105.9

row,Compound,Percent Effect [%]
1,Cc1nn(C(C)C)c(C)c1CN1CCC(c2cc(C(C)C)n[nH]2)CC1,4.458
2,O=c1cc(N2CCCCC2)cnn1CCCn1cccn1,21.14
3,CN1N=C(C(=O)N2CCCN(c3ncccc3C#N)CC2)CCC1=O,-11.38
4,CSCCCNC(=O)C(c1cccc(F)c1)N(C)C (centres undefined),-14.22
5,Cc1nn(C)c2nc(N(C)CCN(C)C)sc12,-12.15
6,CCOc1cccc2c1OCC(C(=O)NC(C)Cn1cccn1)=C2 (centres undefined),-1.745
7,CC(=O)N1CCN(CC(=O)N2CCN(c3cccc(C)c3)CC2)CC1,-12.32
8,O=C(NC1CC1)N1CCc2ccc(=O)n(Cc3ccncc3)c2CC1,23.4
9,Cc1ccccc1-n1cnc(Cl)c1CO,94.22
10,CCCc1cc(CN(C)C2CC(C)(C)NC(C)(C)C2)n[nH]1,-6.342
11,COc1ccc(C(=O)NCCCNc2ncccn2)cc1F,-6.702
12,Cc1nn(C)cc1C(=O)N1CCCn2nc(CN3CC[C@H](F)C3)cc2C1,10.52
13,Cc1ccccc1C(C(=O)NCCN1CCC(CO)CC1)N(C)C (centres undefined),-0.033
14,COCC(=O)N1CCC2(CC1)NC(=O)[C@H]1CN(C(=O)N(C)C)C[C@H]12,-27.95
15,CCCc1ccc(S(=O)(=O)NC2(CC(N)=O)CCC2)cc1,-11.45
16,CCC(=O)N(CC)CCc1nccs1,-20.38
17,CC[C@@H]1N(Cc2ccc(F)cc2)CCC[C@]12CCC(=O)N2CCOC.O=C(O)C(F)(F)F,105
18,N#Cc1ccc(N2CCN(c3nccs3)CC2)nc1,-4.592
19,Cc1nc(CN(C)C(=O)c2cc(C)sc2NC(=O)C(C)(C)C)no1,-2.602
20,CC(C)c1noc(CCNC(=O)NCC2Cc3ccccc3O2)n1 (centres undefined),104.8
21,CCc1nc(C2CCCN(C(=O)c3ccc(Cl)cc3)C2)no1 (centres undefined),149.4
22,CC(=O)N1CCC2(CC1)CC(Oc1ccccc1)CO2 (centres undefined),-5.824
